The text below walks through data of PubChem BioAssay AID1053143 (Broad Institute, 2014).

Molecules are shown by their SMILES. Among all 3,400 compounds or so, about 120 (3.5%) were called active. The rule behind the calls is not given here. A selection follows. Results with a measured potency or affinity are listed apart.

This assay is described as follows: HepG2 cell cytotoxicity, dose response, cytotoxicity control, ATP luminescence, cherry-pick, activator set 2 (AID 1053143). To be noted: HepG2 viability, CellTiter-Glo ATP luminescence, 72 h; series mostly up to 26 µM.
With `CN1CCN(c2ccc(-c3ccnn3C(=O)Nc3ccccc3)cc2)CC1`, the activity change, negative = cytotoxicity result was “inactive”.
Turning to `CS(=O)(=O)N1CCN(c2ccc(NC(=O)c3ccc(Br)o3)cc2)CC1`, the activity change, negative = cytotoxicity entry was “inactive”.
As to `Cc1ccccc1Nc1nn2c(=O)c3ccccc3nc2s1`, the activity change, negative = cytotoxicity entry is “inactive”.
For the compound `COc1c(C(=O)NNC(=O)c2ccccc2)csc1Br`, the activity change, negative = cytotoxicity entry was “inactive”.
For the compound `Oc1c(/C=N/c2ccccn2)sc2ccccc12`, the activity change, negative = cytotoxicity entry is “inactive”.
Turning to `CC(/C=N/Nc1nc2ccccc2[nH]1)=C\c1ccccc1`, the activity change, negative = cytotoxicity result was “inactive”.
For `Cc1ccc(/C=C/C(=O)c2nc3ccccc3[nH]2)cc1`, the activity change, negative = cytotoxicity entry is “inactive”.
Next, `CC(C)C(OC(=O)C1=Cc2ccccc2OC1)C(=O)NCC1CCCO1` (centres undefined): “inactive”; `Cc1ccc2nc(-c3ccc(NS(=O)(=O)c4ccc(F)cc4)cc3)sc2c1`: “inactive”; `Nc1ccc(-c2nc3ccccc3s2)cn1`: “inactive”.
The value for `COc1ccc(OCc2cc(C(=O)N3CCOCC3)no2)c(Cl)c1` was “inactive”; that for `O=c1cccc2n1Cc1cc3ccccc3nc1-2` was “inactive”; that for `COc1ccc(C(=O)COC(=O)c2sccc2C)cc1OC` was “inactive”.
The value for `O=C(Nc1ccc(NC(=O)C2CC2)cn1)c1ccccc1Cl` was “inactive”; that for `O=C(Nc1ccc(C(=O)c2ccccc2)cc1)c1ccccc1` was “inactive”; that for `Nc1ccccc1N=Nc1ccccc1N` was “inactive”.
For `CC(C)(C)OC(=O)N/N=C\C=C\c1ccc2c(c1)OCO2`, the activity change, negative = cytotoxicity entry is “inactive”.
For the compound `CCc1ccc(NC(=O)C(=O)c2ccccc2NC(C)=O)cc1`, the activity change, negative = cytotoxicity result was “inactive”.
On to `O=C(Nc1ccc2c(c1)OCO2)N1CCCc2ccccc21`, for which the activity change, negative = cytotoxicity entry was “inactive”.
As for `COc1ccc(NC(=O)N2CCCc3ccccc32)cc1`, the activity change, negative = cytotoxicity entry was “inactive”.
The value for `O=C(Nc1ccc(NC(=O)C2CCCCC2)nc1)c1cccs1` was “inactive”; that for `COc1ccc(NC(=O)/C(=C\c2ccc3c(c2)OCO3)NC(C)=O)cc1` was “inactive”; that for `COc1ccc2c(c1)CCC1C2=NN(/C(C)=C\C(C)=O)C1c1ccc(F)cc1` (centres undefined) was “inactive”.
Regarding `CCN(CC)c1cc(C)c(C#N)c2nc3ccccc3n12`, the activity change, negative = cytotoxicity entry is “inactive”.
Next, `c1ccc(-c2ccc3ccccc3n2)cc1`: “inactive”.
Regarding `O=C(c1cccs1)N1CCN=C1SCc1ccc(F)cc1`, the activity change, negative = cytotoxicity result was “inactive”.
As to `COc1ccc(-c2cn(Cc3ccc(C(=O)c4ccccc4)cc3)nn2)cc1`, the activity change, negative = cytotoxicity entry is “inactive”.
For the compound `O=C(N/N=C/c1ccc(Br)cc1)c1ccc(Br)o1`, the activity change, negative = cytotoxicity result is “inactive”.
For the compound `CCc1ccc2cc3c(cc2n1)C(=O)c1ccccc1-3`, the activity change, negative = cytotoxicity result was “inactive”.
On to `COc1ccc(NC(=O)Nc2ccc(F)c(Cl)c2)cc1`, for which the activity change, negative = cytotoxicity entry is “inactive”.
Take `O=C(Nc1ccc(F)c(Cl)c1)c1ccccc1`: the activity change, negative = cytotoxicity result is “inactive”.
For the compound `COc1ccccc1NC(=O)CCC(=O)Nc1nnc(C2CCCCC2)s1`, the activity change, negative = cytotoxicity result is “inactive”.
`COc1cccc(C=Cc2nccc3ccccc23)c1OC`: the activity change, negative = cytotoxicity result is “inactive”.
Next, `O=C1c2ccccc2C(=O)C1c1ccnc2ccccc12`: “inactive”.
For `C=CCSc1nc2c(cnn2-c2ccccc2)c(=O)n1N`, the activity change, negative = cytotoxicity entry is “inactive”.
Regarding `Cc1ccc(OCC(=O)Nc2ccccc2[N+](=O)[O-])c(Br)c1`, the activity change, negative = cytotoxicity result was “inactive”.
As to `O=c1c2ccccc2oc2cc(NCCCN3CCOCC3)ccc12`, the activity change, negative = cytotoxicity entry is “inactive”.
For the compound `O=c1c2ccccc2oc2cc(-c3ccc4cc[nH]c4c3)ccc12`, the activity change, negative = cytotoxicity result was “inactive”.
Next, `Cc1ccc(-c2nc(Nc3ccccc3)n[nH]2)cc1`: “inactive”; `Nc1nc(CSc2ccccn2)nc(Nc2ccccc2)n1`: “inactive”.
The value for `Nc1ccccc1-c1nc2ccccc2s1` was “inactive”; that for `Nc1ccccc1-c1nc2ccccc2[nH]1` was “inactive”.
`Cc1ccc(C)c(Nc2nc(N)c3ccccc3n2)c1`: the activity change, negative = cytotoxicity entry is “inactive”.
For the compound `Cc1ccccc1Nc1nc(N)nc(-c2oc3ccccc3c2C)n1`, the activity change, negative = cytotoxicity result was “inactive”.
The value for `COc1ccc(-c2c3c(nc4sc(C(=O)Nc5ccccc5)c(N)c24)CCC3)cc1` was “inactive”.
With `CN(CC(=O)Nc1cccc(F)c1)C(=O)CCNC(=O)c1ccco1`, the activity change, negative = cytotoxicity entry was “inactive”.
Consider `CCOC(=O)c1ccc(S(=O)(=O)NCCNCc2ccccc2)cc1`, for which the activity change, negative = cytotoxicity result is “inactive”.
Regarding `CCOC(=O)C1CCN(C(=O)c2cc3cc(C)ccc3[nH]2)CC1`, the activity change, negative = cytotoxicity result was “inactive”.
The value for `COC(=O)c1ccc2[nH]c(C3(O)CCCCC3)c(C)c2c1` was “inactive”; that for `CC(C)c1ccc(N=C2N=C(N)c3ccccc32)cc1` was “inactive”; that for `Cc1ccc(-c2noc(CSc3ccccc3)n2)cc1` was “inactive”.
`CCOc1ccc(NC(=O)c2ccc3c(c2)N(C)CCS3)cc1`: the activity change, negative = cytotoxicity result is “inactive”.
For the compound `COc1ccc(NC(=O)c2ccc3c(c2)N(C)CCS3)cc1`, the activity change, negative = cytotoxicity entry was “inactive”.
`Cc1ccc(NC(=O)Nc2cnc3ccccc3c2)cc1`: the activity change, negative = cytotoxicity entry was “inactive”.
With `c1ccc(-c2nc(-c3ccc(-c4ccon4)s3)no2)cc1`, the activity change, negative = cytotoxicity result was “inactive”.
Next, `CCCC(=O)N=C1SC2CS(=O)(=O)CC2N1c1ccc(-c2nc3ccc(C)cc3s2)cc1` (centres undefined): -6.16% [at 6 µM] (inactive).
`O=c1c2c3c(sc2nc2n1CCCCC2)CCCC3`: the activity change, negative = cytotoxicity entry was “inactive”.
The value for `O=C(Cc1ccccc1)Nc1ccc(NC(=O)c2ccco2)nc1` was “inactive”; that for `O=C(CCc1ccccc1)Nc1ccc(NC(=O)c2ccco2)nc1` was “inactive”.
As for `Cc1ccc2cc(NC(=O)c3cccc(F)c3)ccc2n1`, the activity change, negative = cytotoxicity result was “inactive”.
Take `O=C(Nc1ccc(NC(=O)c2ccco2)nc1)c1cccc(F)c1`: the activity change, negative = cytotoxicity entry is “inactive”.
The value for `CC(=O)Nc1ccc2c(c1)C(=Nc1cccc(C)c1)c1ccccc1-2` was “inactive”; that for `C/C(=N\OC(=O)Nc1ccc(Cl)cc1)c1ncc(C(F)(F)F)cc1N1CCOCC1` was “inactive”.
`O=C(CSc1nnc(-c2cccnc2)o1)Nc1ccccc1F`: the activity change, negative = cytotoxicity entry is “inactive”.
For `O=C(CSc1nnc(-c2ccccn2)o1)Nc1ccccc1F`, the activity change, negative = cytotoxicity entry was “inactive”.
Consider `CCOc1nc(N2CCOCC2)nc(C)c1[N+](=O)[O-]`, for which the activity change, negative = cytotoxicity result is “inactive”.
On to `Cc1ccc(NC(=O)c2ccc(F)cc2F)cc1`, for which the activity change, negative = cytotoxicity result is “inactive”.
For the compound `c1ccc(-c2nnc(-c3ccccn3)nn2)nc1`, the activity change, negative = cytotoxicity result was “inactive”.
As for `c1ccc(-c2ccc(-c3ccccn3)s2)nc1`, the activity change, negative = cytotoxicity entry is “inactive”.
As to `COc1cccc(-c2nnc(-c3ccc4ccccc4c3)o2)c1`, the activity change, negative = cytotoxicity result was “inactive”.
The value for `Cc1ccc2oc(-c3cccc(NC(=O)c4ccccn4)c3)nc2c1` was “inactive”; that for `COc1ccc(-c2nnc(-c3ccc(C)cc3)o2)cc1` was “inactive”.
For the compound `COC(=O)c1ccc(-c2nc3ccc(C)cc3o2)cc1`, the activity change, negative = cytotoxicity entry is “inactive”.
On to `COC(=O)CSc1nc2ccccc2c(=O)n1C`, for which the activity change, negative = cytotoxicity entry was “inactive”.
Regarding `COc1cc(CO)ccc1OCc1ccc(Cl)nc1`, the activity change, negative = cytotoxicity entry was “inactive”.
Consider `Clc1ccccc1OCc1nc(-c2ccccn2)no1`, for which the activity change, negative = cytotoxicity entry was “inactive”.
As to `Cn1c(SCC(=O)c2ccccc2)nnc1-c1ccco1`, the activity change, negative = cytotoxicity entry is “inactive”.
For `Cc1cc(C(=O)COC(=O)c2cccc(S(=O)(=O)N(C)C)c2)c(C)n1CC1CCCO1` (centres undefined), the activity change, negative = cytotoxicity result is “inactive”.
Turning to `CC(C)Oc1ccc(C(=O)OCC(=O)c2ccc[nH]2)cc1`, the activity change, negative = cytotoxicity result is “inactive”.
As to `COC(=O)CSC(C(=O)Nc1ccc(C)c(C)c1)c1ccccc1` (centres undefined), the activity change, negative = cytotoxicity entry is “inactive”.
For `CCCc1nc2c3ccccc3ccn2c1Cc1ccccc1`, the activity change, negative = cytotoxicity entry was “inactive”.
Next, `COc1ccc2[nH]c3c(=O)n(CCc4ccccc4)cnc3c2c1`: “inactive”.
As for `Nc1ccc(C(=O)OCCc2ccccc2)cc1`, the activity change, negative = cytotoxicity entry was “inactive”.
As for `O=C(Nc1ccc(Cl)cn1)c1ccccc1F`, the activity change, negative = cytotoxicity entry is “inactive”.
On to `O=C(Nc1ccc(Cl)cn1)c1ccc2nccnc2c1`, for which the activity change, negative = cytotoxicity entry is “inactive”.
For the compound `OCC1OC(n2ccc3c(SCc4ccccc4)ncnc32)C(O)C1O` (centres undefined), the activity change, negative = cytotoxicity was -7.9% [at 6 µM] (inactive).
With `Cc1cc(N2CCOCC2)nc2cc(O)ccc12`, the activity change, negative = cytotoxicity entry was “inactive”.
On to `O=C1c2ccccc2NC(c2ccc(-c3cccs3)o2)N1O` (centres undefined), for which the activity change, negative = cytotoxicity result was “inactive”.
Consider `c1cnc(SCCCOc2ccc3ccccc3c2)nc1`, for which the activity change, negative = cytotoxicity result is “inactive”.
As to `Cc1ccc(NC(=O)CCC(=O)c2cccs2)cc1`, the activity change, negative = cytotoxicity result is “inactive”.
As for `C=CCNc1nc(-c2ccc3c(c2)OCCO3)cs1`, the activity change, negative = cytotoxicity entry is “inactive”.
Next, `O=c1oc(CCCO)cc2ccc(/C=C/c3cccc([N+](=O)[O-])c3)cc12`: “inactive”; `CN1CCCN(C(=O)c2cc(-c3cccc4ccccc34)nc3ccccc23)CC1`: “inactive”; `CC(C)c1cc(C(=O)NCCc2ccccc2)no1`: “inactive”.
As for `O=C(Nc1cccnc1Cl)c1cc(-c2ccco2)on1`, the activity change, negative = cytotoxicity entry was “inactive”.
With `O=C(Nc1ccc(F)c(Cl)c1)c1cc(-c2ccco2)on1`, the activity change, negative = cytotoxicity result is “inactive”.
The value for `COc1ccc(NC(=O)c2cc(-c3ccco3)on2)cc1` was “inactive”; that for `COc1ccc2cc(-c3ccccc3)c(=O)oc2c1` was “inactive”; that for `Cc1ccc(C)c(OCc2cc(C(=O)N3CC[C@H](O)C3)no2)c1` was “inactive”.
For the compound `COC(=O)C1=C(N)Oc2c(oc(CO)cc2=O)C1c1ccc(F)cc1` (centres undefined), the activity change, negative = cytotoxicity entry was “inactive”.
With `Fc1ccc(SCCc2ccccn2)cc1`, the activity change, negative = cytotoxicity entry is “inactive”.
The value for `Cc1ccc(C(=O)Nc2cccc(-c3ccc(N4CCOCC4)nn3)c2)cc1` was “inactive”; that for `CCOC(=O)C1CCN(C(=O)/C=C/c2ccccc2)CC1` was “inactive”.
For the compound `O=C(Nc1cccc(-c2ccc(N3CCOCC3)nn2)c1)c1cccc(Cl)c1`, the activity change, negative = cytotoxicity result was “inactive”.
Next, `CCOC(=O)C1CCN(C(=O)C(CC)c2ccccc2)CC1` (centres undefined): “inactive”.
As to `Fc1ccc(/C=C/c2nnc(-c3cccs3)o2)cc1`, the activity change, negative = cytotoxicity entry is “inactive”.
Take `O=C(C=NNc1ccccc1)c1ccccc1`: the activity change, negative = cytotoxicity entry was “inactive”.
Take `CCC(C)C(=O)Nc1nnc(-c2cccs2)s1` (centres undefined): the activity change, negative = cytotoxicity entry is “inactive”.
Next, `NC(=O)c1ccccc1NC(=O)c1ccc2c(c1)OCO2`: “inactive”; `O=C(Nc1cccnc1Cl)c1cc2ccccc2o1`: “inactive”; `O=C(Nc1ncccc1O)c1ccc2ccccc2c1`: “inactive”.
With `O=C(Nc1cccnc1)c1ccc(Oc2ccccc2)cc1`, the activity change, negative = cytotoxicity result is “inactive”.
As for `O=C(Nc1ccc(Cl)cc1Cl)c1ccc2c(c1)OCCO2`, the activity change, negative = cytotoxicity entry is “inactive”.
Take `O=C(Nc1ncccc1Cl)c1cc2ccccc2o1`: the activity change, negative = cytotoxicity result is “inactive”.
Next, `O=C(Nc1ccccc1F)c1ccc2c(c1)OCO2`: “inactive”; `O=C(Nc1cccc([N+](=O)[O-])c1)c1ccc2c(c1)OCCO2`: “inactive”; `CC(=O)Oc1ccc(Oc2ccc(-c3noc(C)n3)cc2)cc1`: “inactive”.
For the compound `CSc1nnc(NC(=O)c2ccc(S(=O)(=O)N(C)C)cc2)s1`, the activity change, negative = cytotoxicity result was “inactive”.
Turning to `CN(C)c1ccc(-c2nnc(-c3cccs3)o2)cc1`, the activity change, negative = cytotoxicity entry was “inactive”.
On to `CCN(CC)C(=O)C1CCN(Cc2cn(C)nc2-c2ccc(Oc3ccccc3)cc2)CC1`, for which the activity change, negative = cytotoxicity entry is “inactive”.
For `COc1ccc(-c2[nH]ncc2CNC(C)c2ccccc2Cl)cc1F` (centres undefined), the activity change, negative = cytotoxicity result is “inactive”.
With `O=C(O)c1ccccc1-c1ccccc1C(=O)NNc1ccccc1`, the activity change, negative = cytotoxicity entry is “inactive”.
Next, `O=C(N/N=C/c1ccc(N2CCOCC2)cc1)c1ccccn1`: “inactive”; `O=C(COC(=O)c1ccc(F)c(S(=O)(=O)N2CCCCC2)c1)NCc1ccc(F)cc1`: “inactive”.
